# Bioassay records from PubChem.
# GDH-TPI counter-1: GDH-TPI coupled enzyme inhibition counter-screen. GDH-TPI coupled enzyme counterscreen, NADH absorbance. inhibition, % at 4.8 µM. 360,000 tested, 1.2% active; in the data active means inhibition above about 30%;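 further: 0% = DMSO wells and 100% = wells lacking the enzyme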
# RecA intein inh: inhibitors of M. tuberculosis RecA intein splicing | P9WHJ3 | cell-free RecA intein splicing, fluorescence | inhibition, % (test concentration not listed) | 290,000 tested, 0.75% active; in the data active means inhibition above about 30%;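 further: 0% = vehicle wells and 100% = reference inhibitor control wells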
# Rv3671c protease: inhibits the M. tuberculosis serine protease Rv3671c | AID 2606 | P9WHR9 | inhibition, % at 5.96 µM | 320,000 tested, 0.048% active; in the data active means inhibition above about 38%;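 further: extracellular domain of Rv3671c used as enzyme; 0% = enzyme with DMSO and 100% = no enzyme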
# Mtb UGM inh: blocks M. tuberculosis UGM enzyme | P9WIQ1 | purified UGM, fluorescence polarization probe displacement | inhibition, % at 10 µM | 320,000 tested, 0.06% active | AID 504406; in the data active means inhibition above about 10%, passing the limit was not always enough
# Vc quorum ag: induces V. cholerae light production without autoinducers; V. cholerae BH1578 lux reporter, luminescence, 6 h; activation, % at 18.7 µM; 350,000 tested, 0.16% active; in the data active means activation mostly above about 9.7%, no sharp cut-off
# Mtb FBA inh: Mtb fructose-bisphosphate aldolase inhibition; inhibition, % at 1 µM; 360,000 tested, 2.3% active; P9WQA3; purified M. tuberculosis FBA, fluorescence read-out;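 further: 0% = vehicle and 100% = reference inhibitor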
# Target sequence (P9WQA3 whole entry, looked up): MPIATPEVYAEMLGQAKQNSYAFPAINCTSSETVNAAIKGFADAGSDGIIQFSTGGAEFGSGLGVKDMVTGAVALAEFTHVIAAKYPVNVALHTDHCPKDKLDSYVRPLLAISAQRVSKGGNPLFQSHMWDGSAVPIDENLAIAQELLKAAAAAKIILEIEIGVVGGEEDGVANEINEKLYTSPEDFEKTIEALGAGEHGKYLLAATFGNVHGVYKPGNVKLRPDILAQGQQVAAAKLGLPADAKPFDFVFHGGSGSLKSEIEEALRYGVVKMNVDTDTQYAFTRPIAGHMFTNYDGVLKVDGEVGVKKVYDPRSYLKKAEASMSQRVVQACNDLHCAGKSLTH
# Mtb FBA confirm: confirmation of M. tuberculosis fructose-bisphosphate aldolase inhibitors. shares compounds with Mtb FBA inh. purified M. tuberculosis FBA, fluorescence read-out. inhibition, % at 1 µM. 5,600 tested, 78% active;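 further: 0% = vehicle wells and 100% = reference inhibitor wells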
# GDH-TPI counter-2: inhibits GDH-TPI coupling enzymes, flagging Mtb FBA hits | 5,600 tested, 81% active | shares compounds with Mtb FBA inh | GDH-TPI coupled enzyme counterscreen, fluorescence | inhibition, % at 1 µM; in the data active means inhibition above about 10%
# GDH-TPI dose: inhibits GDH-TPI coupling enzymes in dose response. shares compounds with Mtb FBA inh. GDH-TPI coupled enzyme assay, fluorescence, artifact counterscreen. IC50, µM. 170 tested, 79% active; call rule not given here
# * = called active by the depositor; i = inactive; · = no result given; + = active, no number. Most compounds without a hit are left out; they make up all but 4.1% or so of the library. Unless noted, no stated cut-off is given here; in the data, active means inhibition above about 27%; inactive means the rest.
SMILES,GDH-TPI counter-1,RecA intein inh,Rv3671c protease,Mtb UGM inh,Vc quorum ag,Mtb FBA inh,Mtb FBA confirm,GDH-TPI counter-2,others
Cc1cn(C2CCCCC2)c(=O)n(-c2ccccc2)c1=O,1,·,·,·,i,37*,+,177*,
CN1CCN(C(=O)CSc2nc(-c3cccs3)ccc2C#N)CC1,28,0,-2,-2,-3,50*,+,+,
COc1cc(NC(=O)CSc2nc3[nH]c(=O)cc(O)c3s2)cc(OC)c1OC,6,·,-4,4,-1,1,·,·,
Cc1ccnc(Nc2nc3ccccc3o2)n1,5,-1,-4,0,i,-4,·,·,
O=C(Cc1cccs1)Nc1cccc(-c2nc3cc4ccccc4cc3[nH]2)c1,22,3,-347,-1,-4,56*,-5,-4,
O=C(NCc1cccnc1)c1ccc2c(c1)N(Cc1ccccc1)CCS2,3,-2,-10,1,0,76*,163*,124*,
COc1ccc(S(=O)(=O)N2CCOCC2)cc1NC(=O)CSc1ncccn1,10,·,-6,2,-3,0,·,·,
CC(C)(C)OC(=O)[C@H](Cc1ccccc1)NC(=O)c1[nH]cnc1C(=O)Nc1ccccc1F,1,·,·,·,0,-4,·,·,
CCOP(=O)(OCC)c1nc(-c2ccc(C)cc2)oc1NCc1ccccc1,-4,1,1,-5,0,84*,172*,186*,
C/C(=N/Nc1ccc(C)cc1)C1(C)N(O)C(C)(C)C(c2ccco2)=[N+]1[O-] (stereo unspecified),8,-1,5,3,i,33*,74*,58*,
COc1ccc(CNC(=O)[C@@H](Cc2ccccc2)NC(=O)CC[C@H]2O[C@@H](n3ccc(=O)[nH]c3=O)[C@H](O)[C@@H]2O)cc1,·,·,·,·,·,0,·,·,
COc1ccc2c(COC(=O)CNC(=O)C34CC5CC(CC(C5)C3)C4)cc(=O)oc2c1,12,-3,-8,2,0,85*,+,167*,
CC(C)n1ncc(N2CCOCC2)c(Cl)c1=O,11,-1,-4,-1,-1,-3,·,·,
COc1cc(C(=O)NNC(=O)CCOc2ccccc2)cc(OC)c1OC,4,·,3,-1,2,3,·,·,
c1ccc2c(c1)[nH]c1cnccc12,17,-10,-12,-2,i,37*,32*,41*,
N#Cc1ccc(/C=C\c2nccc3c2[nH]c2ccccc23)cc1,8,-24,-40,1,5,54*,54*,45*,
CCC(C(=O)N1CCN(Cc2ccc3c(c2)OCO3)CC1)n1c(=O)[nH]c2ccccc2c1=O (stereo unspecified),7,-3,-11,-1,0,33*,124*,109*,
O=C(c1ccc2c(=O)n(-c3ccccc3)c(=O)[nH]c2c1)N1CCN(c2ccc(F)cc2)CC1,3,0,4,-3,-1,0,·,·,
COc1cccc(/C=C/C(=O)OCC(=O)c2c(N)n(C)c(=O)n(C)c2=O)c1,19,·,-1,-2,-1,63*,86*,59*,
COc1ccccc1N1CCN(C(=O)c2cc3c(=O)n4cccc(C)c4nc3s2)CC1,15,·,-8,0,-1,41*,+,180*,
Nc1ccccc1S(=O)(=O)c1ccccc1N,4,0,3,0,-7,-5,·,·,
COc1ccc2oc(C(=O)NC(C)c3ccccn3)c(C)c2c1 (stereo unspecified),3,·,-4,1,i,33*,94*,83*,
O=C(N=C1SC2CS(=O)(=O)CC2N1c1ccc(Br)cc1)C1CCCO1 (stereo unspecified),3,-2,5,1,i,-2,·,·,
CCCC(=O)Nc1ccc2c(c1)nc1n2CCN(C2CCCCC2)C1,5,-5,-8,-3,i,63*,194*,178*,
CC(Oc1ccc2c(c1)oc(=O)c1ccccc12)C(=O)NCCCN1CCOCC1 (stereo unspecified),11,0,-8,1,i,64*,11,10,GDH-TPI dose=2.9*
SMILES,GDH-TPI counter-1,RecA intein inh,Rv3671c protease,Mtb UGM inh,Vc quorum ag,Mtb FBA inh,Mtb FBA confirm,GDH-TPI counter-2,others
Cc1ccc2nc(-c3sc4nc(C)cc(C)c4c3N)[nH]c2c1,9,-22,12,0,0,30*,112*,82*,
c1ccc(C2[C@H]3CN(Cc4cccnc4)[C@H](c4ccccc4)C34CC2(c2ccccc2)C4)cc1 (stereo partly specified),-1,10,-3,0,1,-1,·,·,
CCOC(=O)c1cccc(NC(=O)CCc2nnc3ccc(N4CCN(C)CC4)nn23)c1,3,3,-3,-1,1,1,·,·,
COc1ccc(/C=C2/C(=O)N(c3c(F)c(F)c(F)c(F)c3F)N=C2C)cc1,1,4,-55,1,-1,2,·,·,
Cc1cccc(C=Nc2ccc3c4c(cccc24)CC3)c1O,-1,-4,-14,-3,i,37*,54*,55*,
Cc1cnc(NS(=O)(=O)c2ccc(N)cc2)nc1-c1ccccc1O,22,·,·,·,5,3,·,·,
CC(=O)Nc1ccc2c(c1)nc1n2CCN(C2CCCCC2)C1,8,·,·,·,-1,56*,197*,135*,
Cc1ccc(-c2nc(NC(=O)CSc3nnc(C)s3)ns2)cc1,7,0,10,2,0,1,·,·,
OCCNc1nc2ccccc2nc1NCCO,16,0,-3,-3,i,35*,+,173*,
CCOc1ccccc1N(C)S(=O)(=O)c1ccc2c(c1)CCN2C(=O)CCC(=O)O,-1,1,-1,-1,0,6,·,·,
Cc1nc2ccc(NC(=O)N3CCCCC3)cc2nc1C,6,0,-10,1,i,63*,159*,130*,
NC(=O)c1nsc(C(=O)N(c2cccc(F)c2)C(C(=O)NCC2CCCO2)c2cccs2)c1N (stereo unspecified),7,-3,-1,0,-1,34*,86*,76*,
COc1ccc(C(C)C)cc1-c1cc(C(=O)NCc2cccc(C(F)(F)F)c2)[nH]n1,2,·,·,·,i,1,·,·,
CC1=NN(c2ccc(C(=O)O)cc2)C(=O)CC1,5,-1,6,-5,2,-1,·,·,
Nc1ccc(C=Cc2ccc(N)cc2)cc1,·,·,·,·,·,88*,153*,116*,
OCCCCc1nccc2c1[nH]c1ccccc12,7,1,-3,3,-1,69*,+,186*,
Cc1ccc(S(=O)(=O)Nc2ccc(Cl)cn2)cc1,4,-2,2,1,0,0,·,·,
Cc1cccc2[nH]c3c(N4CCC5(CC4)OCCO5)ncnc3c12,31*,-1,4,1,0,41*,68*,52*,
CCCOC(=O)c1ccc(Oc2coc3c(CN(CC)CC)c(O)ccc3c2=O)cc1,22,-11,-4,0,0,55*,16,12*,
